PTAP TSG101 blk = blocks PTAP/TSG101 interaction to inhibit HIV-1 budding; AID 493005; 340,000 tested, under 10 active; Fluorescence polarization, FITC-PTAP peptide / Tsg101 binding; Potency, µM (series often up to 115 µM), most hits filed as inhibitors; Q99816; active means well fitted inhibition curve with a large enough effect in the main read-out, with a control signal flat, not every such curve was filed as active; inconclusive means small, poorly fitted or top-dose-only effect, or effect the other way, or a change in a side signal; inactive means no such curve, though single readings can be large or run the other way
Target sequence (Q99816 whole entry, looked up): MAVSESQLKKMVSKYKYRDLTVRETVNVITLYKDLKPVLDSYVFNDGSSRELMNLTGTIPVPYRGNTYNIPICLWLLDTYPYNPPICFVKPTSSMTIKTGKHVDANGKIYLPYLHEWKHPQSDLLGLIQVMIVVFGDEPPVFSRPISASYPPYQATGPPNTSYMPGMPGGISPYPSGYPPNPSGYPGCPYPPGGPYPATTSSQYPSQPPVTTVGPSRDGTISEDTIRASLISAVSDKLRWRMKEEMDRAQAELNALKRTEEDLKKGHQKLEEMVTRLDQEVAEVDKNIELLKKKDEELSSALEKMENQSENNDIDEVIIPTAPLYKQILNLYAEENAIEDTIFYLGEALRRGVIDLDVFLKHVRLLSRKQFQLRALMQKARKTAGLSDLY
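Fluorescence polarization binding of Tsg101 binding domain (10 uM final) to FITC-labeled PTAP peptide (50 nM final) in HEPES pH 7.5 buffer with NaCl, Tween 20, EDTA, TCEP. Compounds added before peptide; binding 20 min at RT.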
VDR inhibitor = blocks the human vitamin D receptor; P11473; VDR-SRC2-3 peptide fluorescence polarization, 2 h; Potency, µM, actives largely listed as inhibitors; 400,000 compounds, 0.93% hits; AID 504847
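Fluorescence polarization assay of small-molecule disruption of VDR binding to coregulator peptide SRC2-3. Compounds and controls pin-transferred, then read after 2 h incubation at ambient room temperature.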
TSHR antag = antagonists of human thyroid stimulating hormone receptor; P16473; TSHR-expressing cells, TSH-stimulated cAMP HTRF, 2 h; hits give low values; activity change, negative = inhibition, % at 11.5 µM; 330,000 compounds, 0.2% hits; AID 504810;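 active means activity change below a set negative limit, meaning inhibition stronger than a set level, cut at about -70% in these data; inconclusive means activity change between two set negative limits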
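TSHR-expressing cells, 200/well, pre-treated with compound, then stimulated with EC80 TSH (4nM final) for 2 hours at 37 deg C. cAMP measured by competitive HTRF: anti-cAMP cryptate antibody in lysis buffer plus cAMP-d2, read after 30 minutes at room temperature.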
uPA surface inh = cell surface uPA generation inhibition | Potency, µM (top dose mostly 38.3 µM), most hits filed as inhibitors | cell surface uPA generation assay, qHTS | 330,000 compounds, 0.31% hits; active means well fitted inhibition curve with a large enough effect; inconclusive means small, poorly fitted or top-dose-only effect; inactive means no such curve, though single readings can be large or run the other way; tested in mouse RAW 264.7 cells; further: nearly all actives have a fitted effect of over 55% in size
PLK1 PBD block = blocks phosphopeptide binding to human PLK1 polo-box domain; P53350; Plk1 PBD binding of FITC phosphopeptide, fluorescence polarization; Potency, µM, usual class: inhibitors; 360,000 compounds, 2.8% hits; further: series mostly up to about 57 µM; nearly all actives have a fitted effect of over 65% in size
Numbers stand for hits; ! = not confirmed by another sample. The list is not random: actives were taken first. Their share in the collection is about 3.1%. Unless noted, the call rests on the fitted dose curve; in most records, active means well fitted curve in the direction sought with a large enough effect; inconclusive means small, poorly fitted or top-dose-only effect, or another doubt; inactive means no such curve, though single readings can be large; an effect the other way counts as inactive or inconclusive.

For COc1ccccc1C(=O)NCc1nnnn1-c1ccc(C)c(C)c1 the results were VDR inhibitor inactive.
`CCOc1ccc(NC(=O)c2ccccc2SC)cc1` gave PTAP TSG101 blk inactive, VDR inhibitor inconclusive, TSHR antag inactive, uPA surface inh inactive and PLK1 PBD block 18.9µM.
Screening COc1ccc(NC(=S)NC(NC(=O)CCl)C(Cl)(Cl)Cl)c([N+](=O)[O-])c1 (stereo not drawn) returned PTAP TSG101 blk inactive, VDR inhibitor 89µM, TSHR antag inactive, uPA surface inh inconclusive and PLK1 PBD block 12µM.
CC(C(=O)NC1CCCC1)N1CCN(Cc2ccccc2)CC1 (stereo not drawn) was read as PTAP TSG101 blk inactive, VDR inhibitor inactive, TSHR antag inactive, uPA surface inh inactive and PLK1 PBD block inactive.
CC(=O)NC1=NN(C(C)=O)C(c2ccccc2)S1 (stereo not drawn) was read as PTAP TSG101 blk inactive, VDR inhibitor inconclusive, TSHR antag inactive, uPA surface inh inactive and PLK1 PBD block 4.7µM.
For O=C(Nc1ccc(-c2csc(Nc3cccc(C(F)(F)F)c3)n2)cc1)c1ccccc1 the results were PTAP TSG101 blk inactive, VDR inhibitor inactive, TSHR antag inactive, uPA surface inh inconclusive and PLK1 PBD block inactive.
`O=C(O)c1ccc(-c2ccccc2)[nH]c1=O` gave PTAP TSG101 blk inactive, VDR inhibitor inconclusive, TSHR antag inactive, uPA surface inh inactive and PLK1 PBD block 23.8µM.
Screening O=C(NCCN1CCC(n2c(=O)[nH]c3ccccc32)CC1)c1cccc(Cl)c1 returned PLK1 PBD block inactive.
`Cc1noc(C)c1-c1nccc(N2CCN(C)CC2)n1` gave VDR inhibitor inactive.
For Fc1ccc(-c2onc3ccc(C4OCCO4)cc23)cc1 the results were PTAP TSG101 blk inactive, VDR inhibitor inactive, TSHR antag inactive, uPA surface inh inactive and PLK1 PBD block inactive.
For O=C(c1csnn1)N1CCC2(CCCN(c3ccccn3)C2)CC1 the results were VDR inhibitor inactive.
For CCOc1cc(C2C(C#N)=C(N)OC(C)=C2C(C)=O)c(Br)c(Br)c1OC(C)C (stereo not drawn) the results were PTAP TSG101 blk inactive, VDR inhibitor inconclusive, TSHR antag inactive, uPA surface inh inactive and PLK1 PBD block inactive.
N#C/C(=C\c1ccncc1)C(N)=O was read as PTAP TSG101 blk inactive, VDR inhibitor inactive, TSHR antag inactive, uPA surface inh inactive and PLK1 PBD block inactive.
`Cc1ccc(C(=O)CSc2nccn2-c2ccccc2)cc1` gave PTAP TSG101 blk inactive, VDR inhibitor inactive, TSHR antag inactive, uPA surface inh inactive and PLK1 PBD block 21µM.
`Cc1ccc(C)c(NC(=O)CN(C)S(=O)(=O)c2cccc3nsnc23)c1` gave VDR inhibitor inactive.
For OC[C@H]1O[C@H](n2cnc3c(N[C@H]4CCC[C@@H]4O)ncnc32)[C@H](O)[C@@H]1O the results were VDR inhibitor inactive and TSHR antag inactive.
Screening COc1cccc(/C=C2/C(=O)NN(c3ccc(Br)cc3)C2=O)c1O returned PTAP TSG101 blk inactive, VDR inhibitor inconclusive, TSHR antag inactive, uPA surface inh inactive and PLK1 PBD block 7.5µM.
For COCCCNC(=O)Cc1c(C)c2cc3c(cc2oc1=O)OC(C)(C)CC3 the results were PTAP TSG101 blk inactive, VDR inhibitor inactive, TSHR antag inactive, uPA surface inh inconclusive and PLK1 PBD block inactive.
`O=C(COC(=O)C1c2ccccc2Oc2ccccc21)NC1CCS(=O)(=O)C1` (stereo not drawn) gave PTAP TSG101 blk inactive, VDR inhibitor inconclusive, TSHR antag inactive, uPA surface inh inactive and PLK1 PBD block 12µM.
`N#CC(=C=[N-])c1nc2ccccc2nc1-[n+]1ccccc1` gave PTAP TSG101 blk inactive, VDR inhibitor inconclusive, TSHR antag inactive, uPA surface inh inactive and PLK1 PBD block 26.7µM!.
For CSC1=NC(=O)/C(=C\c2cccc3ccccc23)S1 the results were PTAP TSG101 blk inactive, VDR inhibitor 79µM, TSHR antag inactive, uPA surface inh inactive and PLK1 PBD block inactive.
CC1(C)CC(=O)C2=C(C1)OC1=C(C(=O)CC(C)(C)C1)C2c1cc([N+](=O)[O-])cc([N+](=O)[O-])c1O was read as PTAP TSG101 blk inactive, VDR inhibitor inconclusive, TSHR antag inactive, uPA surface inh inactive and PLK1 PBD block 17µM.
Screening CC(C)(C)OC(=O)N[C@H](C(=O)OC(C)(C)C)c1ccc(C(F)(F)F)cc1 returned PTAP TSG101 blk inactive, VDR inhibitor inactive, TSHR antag inactive, uPA surface inh inactive and PLK1 PBD block inactive.
`COc1ccc(NC(=O)c2cc(CN3C(=O)c4ccccc4C3=O)ccc2OC)cn1` gave PTAP TSG101 blk inactive, VDR inhibitor inactive, TSHR antag inactive, uPA surface inh inactive and PLK1 PBD block 27µM.
Screening NS(=O)(=O)c1ccc(NC(=S)NC2CCCCC2)cc1 returned PTAP TSG101 blk inactive, VDR inhibitor inconclusive, TSHR antag inactive, uPA surface inh inactive and PLK1 PBD block 11µM.
O=C(Nc1nc(-c2cccs2)cs1)C1=COCCO1 was read as PTAP TSG101 blk inactive, VDR inhibitor inconclusive, TSHR antag inactive, uPA surface inh inactive and PLK1 PBD block 3.4µM.
For COC(=O)c1nc(NC(=O)c2ccc(Br)cc2)n[nH]1 the results were PTAP TSG101 blk inactive, VDR inhibitor inactive, uPA surface inh inactive and PLK1 PBD block 24µM.
Screening CCn1cc(C(=O)OCC(=O)c2cc(C)n(-c3ccccc3F)c2C)c(=O)c2ccc(C)nc21 returned PTAP TSG101 blk inactive, VDR inhibitor inconclusive, TSHR antag inactive, uPA surface inh inactive and PLK1 PBD block 27µM.
COc1c2c(cc3c1C(CC(O)Cc1ccccc1)N(C)CC3)OCO2 (stereo not drawn) was read as PTAP TSG101 blk inactive, VDR inhibitor inactive, TSHR antag inactive, uPA surface inh inactive and PLK1 PBD block inactive.
CCCCCCCCCCC1=C(C)C(=O)C(OC)=C(OC)C1=O was read as VDR inhibitor 40µM!.
`COc1ccc(Oc2coc3cc(OC(=O)c4cccs4)ccc3c2=O)cc1` gave PTAP TSG101 blk inactive, VDR inhibitor inactive, TSHR antag inactive, uPA surface inh inactive and PLK1 PBD block inactive.
O=C(Oc1ccc(N(Cc2cccs2)C2=NS(=O)(=O)c3ccccc32)cc1)c1ccco1 was read as PTAP TSG101 blk inactive, VDR inhibitor inactive, TSHR antag inactive, uPA surface inh inactive and PLK1 PBD block inactive.
Cn1c(=O)c([N+](=O)[O-])c(NCCCn2ccnc2)c2ccccc21 was read as PTAP TSG101 blk inactive, VDR inhibitor inactive, TSHR antag inactive, uPA surface inh inactive and PLK1 PBD block inactive.
CCOc1cc(N2CCOCC2)c(OCC)cc1NC(=O)c1cccc(S(=O)(=O)N2CC(C)OC(C)C2)c1 (stereo not drawn) was read as PLK1 PBD block inactive.
`CCCCCn1c(=O)c2ccccc2n2c(=S)[nH]nc12` gave PTAP TSG101 blk inactive, VDR inhibitor inconclusive, TSHR antag inactive, uPA surface inh inactive and PLK1 PBD block 19µM.
Cc1cc(C)n(-c2cc(-c3ccccc3)nc(C)n2)n1 was read as PTAP TSG101 blk inactive, VDR inhibitor inactive, TSHR antag inactive, uPA surface inh inactive and PLK1 PBD block 19µM.
O=C1/C(=C/c2ccc(O)cc2)COc2ccccc21 was read as PTAP TSG101 blk inactive, VDR inhibitor inconclusive, TSHR antag inactive, uPA surface inh inactive and PLK1 PBD block inactive.

Screening data (PubChem)
